# According to PubChem BioAssay (NCATS):
# Values without a mark were called inactive. Results filed as inconclusive are left out. The source made the active and inactive calls. Unless noted, calls come from the whole dose curve; as a rule, active = well fitted curve in the direction sought with a large enough effect; inconclusive = small, poorly fitted or top-dose-only effect, or another doubt; inactive = no such curve, though single readings can be large; an effect the other way counts as inactive or inconclusive.
# Experiments:
# [1] = target: Lysosomal acid glucosylceramidase (Homo sapiens) (UniProt P04062); experiment: Glucocerebrosidase-p2 (AID 348; in the data active = potency below about 10 µM; note: potency is the fitted concentration of half-maximal effect); conditions: purified GBA, blue fluorogenic substrate, 40 min
# How it was run: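 Compounds titrated from 0.6 nM upwards against 0.2 nM enzyme in pH 5.9 citric acid/KH2PO4, taurocholate, tween-20; blue fluorogenic substrate 80 uM, 40 min room temperature, stopped and read Ex 365/Em 440 for AC50.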
# [2] = AP1 Signaling Pathway (AID 357; active = well fitted curve in either direction with a large enough effect, not every such curve was filed as active;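 note: ME-180 reporter cells stimulated with EGF at its EC50 level; % is set by controls: 0 for no effect and ±100 for the full control effect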); conditions: ME-180 AP-1-bla reporter, EGF-induced, beta-lactamase ratio, 5 h; at 7.69 µM (top of the series) unless noted
# How it was run: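 A ratiometric CCF4 readout (405 nm excitation; 460 and 530 nm emission) quantified AP-1-driven beta-lactamase in ME-180 cells after 5 h with compound and EC50 EGF; AC50 values were derived for activators and inhibitors.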
# [3] = target: Cytochrome P450 1A2 (Homo sapiens) (UniProt P05177); experiment: p450-cyp1a2 (AID 410; calls by dose curve; note: potency is the fitted concentration of half-maximal effect); conditions: recombinant CYP1A2, luciferin-ME demethylation, luminescence; series mostly up to 57 µM
# How it was run: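 20nM CYP1A2 with 100uM Luciferin-ME (at Km) in 100mM KPO4; compound preincubated 10 min, NADPH regeneration added, 60 min at room temperature. Luciferin quantified by luminescence after detection reagent; normalized to 57 uM furafylline.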
# [4] = NFAT Signaling Pathway (AID 444; active = well fitted curve in either direction with a large enough effect, not every such curve was filed as active;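 note: carbachol stimulus at about its EC50 of 1 µM final; % is set by controls: 0 for no effect and ±100 for the full control effect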); conditions: Jurkat NFAT-bla M1, carbachol, beta-lactamase ratio, 5 h; at 7.69 µM (top of the series) unless noted
# How it was run: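 Jurkat cells with NFAT-driven β-lactamase reporter and co-expressed M1 receptor, stimulated with carbachol (final 1 uM, ~EC50), compound titration, 5 h at 37 °C. CCF4 loaded 1 h at RT; 460/530 nm ratio gave %activity and AC50.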
# [5] = Stat Signaling Pathway (AID 446; active = well fitted curve in either direction with a large enough effect, not every such curve was filed as active;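 note: ME-180 cervical cancer cells given 40 pM IL-6 alongside compound; SIE-controlled beta-lactamase reporter measured as 460/530 nm FRET emission ratio; % is set by controls: 0 for no effect and ±100 for the full control effect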); conditions: ME-180 SIE beta-lactamase reporter, IL-6 stimulated, 5 h; at 7.69 µM (top of the series) unless noted
# How it was run: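 Screening format detects activators and inhibitors alike: ME-180 SIE-bla cells stimulated at 40 pM IL-6 for 5 hrs with compound, then dual-emission beta-lactamase read at 405 nm excitation.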
# [6] = target: Glucocorticoid receptor (Homo sapiens) (UniProt P04150); experiment: GR-GFP Redistribution (AID 450;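 active = compounds whose dose series gives a full or clear partial fitted curve of increased nuclear translocation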; note: potency is the fitted concentration of half-maximal effect); conditions: U2OS GR-GFP nuclear translocation, laser cytometry, 2 h
# [7] = target: Glucocorticoid receptor (Homo sapiens) (UniProt P04150); experiment: GR-EFC Redistribution (AID 451; calls by dose curve; note: potency is the fitted concentration of half-maximal effect); conditions: CHO-K1 GR-EFC translocation, beta-gal luminescence, 2 h
# How it was run: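 CHO-K1 cells expressing nuclear EA and GR-ED fragments of b-gal; compounds titrated up to 46 uM final, 2 h at 37 C. GR nuclear translocation read as complemented b-gal luminescence after 1 h RT detection.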
# [8] = target: Mitogen-activated protein kinase 10 (Mus musculus) (UniProt Q61831); experiment: JNK3 AlphaScreen Assay (AID 530; active = well fitted curve in either direction with a large enough effect, not every such curve was filed as active;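 note: kinase came from lysate of stimulated human HepG2 cells; signal reports phosphorylation of biotinylated GST-cJun 1-79 at Ser73 with 10 µM ATP; % is set by controls: 0 for no effect and ±100 for the full control effect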); conditions: JNK3 lysate, c-Jun phosphorylation; series mostly up to 57.1 µM
# How it was run: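 Pre-activated (IL-1β/TNFα) JNK3 in HepG2 lysates phosphorylates biotin-GST-cJun(1-79), 10 uM ATP; anti-phospho-cJun(Ser73) AlphaScreen read at room temperature, pH 7.6 Tris buffer. Compounds pre-incubated 15 min as titrations.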
# [9] = target: 3',5'-cyclic-AMP phosphodiesterase 4B (Homo sapiens) (UniProt Q07343); experiment: qHTS Assay for Inhibitors of PDE-IV (AID 607; active = well fitted activation curve with a large enough effect in the main read-out, with a control signal flat, not every such curve was filed as active; note: % of control where 0% means no effect); conditions: HEK293 ACTOne CNG channel cells, membrane potential fluorescence; series mostly up to 22.9 µM
# How it was run: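 The readout is membrane depolarisation from a cAMP-sensing CNG channel, detected with a potential dye at ex 535/em 590. Cells were HEK293-derived (endogenous PDE-IV) at 1000 cells/well, titrated up to 22.9 uM final.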
# [10] = target: Cytochrome P450 3A4 (Homo sapiens) (UniProt P08684); experiment: qHTS Assay for Inhibitors and Substrates of Cytochrome P450 3A4 (AID 884); conditions: recombinant CYP3A4, Luciferin-PPXE luminescence; series mostly up to 57.1 µM; note: potency is the fitted concentration of half-maximal effect; nearly all actives have a fitted effect of over 50% in size
# How it was run: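 20 nM human CYP3A4 with 25 uM Luciferin-PPXE (at KM) in 200 mM KPO4, preincubated 10 min with compound; NADPH regeneration started a 60 min RT reaction. Luciferin detected by luminescence, normalized to 57 uM ketoconazole as full inhibition.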
# [11] = target: Cytochrome P450 2C19 (Homo sapiens) (UniProt P33261); experiment: qHTS Assay for Inhibitors and Substrates of Cytochrome P450 2C19 (AID 899); conditions: recombinant CYP2C19, luciferin-H EGE luminescence; series mostly up to 57.1 µM; note: potency is the fitted concentration of half-maximal effect; nearly all actives have a fitted effect of over 60% in size
# How it was run: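 Signal comes from luciferase acting on luciferin released by CYP2C19-mediated hydroxylation of Luciferin-H EGE, 10uM (KM). Assay mix: 5nM enzyme, 50mM KPO4; 60 min at 37C with NADPH regeneration. Data normalized against 57uM ketoconazole.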
# [12] = target: Dual specificity protein kinase CLK4 (Homo sapiens) (UniProt Q9HAZ1); experiment: qHTS Assay for Inhibitors of CDC-like Kinase 4 (Kinase-Glo Assay) (AID 1770); conditions: recombinant Clk4, Kinase-Glo ATP depletion luminescence; series mostly up to 66.7 µM; note: nearly all actives have a fitted effect of over 65% in size; note: potency is the fitted concentration of half-maximal effect
# How it was run: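 Recombinant human Clk4 (25 nM) phosphorylated RS repeat peptide (100 uM) with 1 uM ATP in Tris pH 7.5/MgCl2/EGTA/DTT/Triton buffer for 4.5 h at room temperature. Residual ATP was quantified by Kinase-Glo luciferase luminescence.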
# [13] = target: Dual specificity protein kinase CLK4 (Homo sapiens) (UniProt Q9HAZ1); experiment: qHTS Assay for Inhibitors of CDC-like Kinase 4 (ADP-FP Assay) (AID 1795); conditions: Transcreener ADP fluorescence polarization; series mostly up to 50 µM; note: nearly all actives have a fitted effect of over 60% in size; note: potency is the fitted concentration of half-maximal effect
# How it was run: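 Recombinant human Clk4 (6.25 nM) phosphorylated RS repeat peptide (100 uM) with 1 uM ATP in Tris pH 7.5/MgCl2/EGTA/DTT/Triton buffer for one hour. ADP was quantified by Transcreener competitive fluorescence polarization against an ADP calibration curve.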
# [14] = target: Ubiquitin carboxyl-terminal hydrolase 1 (Homo sapiens) (UniProt O94782); experiment: Inhibitors of USP1/UAF1: Pilot qHTS (AID 504865); conditions: purified USP1/UAF1, Ub-rhodamine cleavage fluorescence; series mostly up to 54.9 µM; note: nearly all actives have a fitted effect of over 35% in size; note: potency is the fitted concentration of half-maximal effect
# How it was run: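 USP1/UAF1 complex (1nM) preincubated with compound 15 min at room temperature, then Ub-Rho substrate (150nM final) added. Fluorescence read kinetically at 480/540 nm, 6 reads every 60 seconds. Buffer: 50mM HEPES pH 7.8, 0.5mM EDTA, 0.1 mg/ml BSA, 1mM TCEP, 0.01% Tween-20.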
# [15] = Primary qHTS for small molecule stabilizers of the endoplasmic reticulum resident proteome: Secreted ER Calcium Modulated Protein (SERCaMP) assay (AID 1508630); conditions: SH-SY5Y GLuc-SERCaMP (Gaussia luciferase released on ER calcium loss) secretion, thapsigargin, luminescence; series mostly up to 38.4 µM; note: % is set by controls: 0 for no effect and ±100 for the full control effect
# How it was run: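 GLuc-SERCaMP-expressing SH-SY5Y cells, pretreated 16 h with compound, are challenged with thapsigargin to empty ER calcium stores; after 4 h, coelenterazine is added directly to the medium and luminescence is imaged.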
# [16] = target: Cytochrome P450 3A4 (Homo sapiens) (UniProt P08684); experiment: qHTS Assay for Activators of Cytochrome P450 3A4 (AID 885); conditions: recombinant CYP3A4, Luciferin-PPXE luminescence, 60 min; series mostly up to 57.1 µM; note: nearly all actives have a fitted effect of over 65% in size
# How it was run: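 Steps: enzyme/substrate mix dispensed; compound added, 10 min RT; NADPH regeneration solution added, 60 min RT; luciferin detection buffer stops reaction; 20 min later luminescence measured.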
# [17] = target: Cytochrome P450 2D6 (Homo sapiens) (UniProt P10635); experiment: qHTS Assay for Inhibitors and Substrates of Cytochrome P450 2D6 (AID 891); conditions: recombinant CYP2D6, luciferin-ME EGE luminescence; series mostly up to 57.1 µM; note: potency is the fitted concentration of half-maximal effect; nearly all actives have a fitted effect of over 60% in size
# How it was run: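 Human CYP2D6 (5 nM) with 30 uM Luciferin-ME EGE (at Km) in 100 mM KPO4, compound preincubated 10 min, then NADPH regeneration system for 60 min at room temperature. Luciferin read by luminescence; normalized to 1.43 uM quinidine.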
# [18] = target: Dual specificity protein kinase CLK4 (Homo sapiens) (UniProt Q9HAZ1); experiment: qHTS Assay for Inhibitors of CDC-like Kinase 4 (ADP-Glo Assay) (AID 1771); conditions: recombinant CLK4, ADP-Glo luminescence; series mostly up to 80 µM; note: potency is the fitted concentration of half-maximal effect; nearly all actives have a fitted effect of over 70% in size
# How it was run: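 25 nM Clk4 with 100 uM RS repeat peptide and 1 uM ATP (final) in buffer with 2 mM MgCl2, 0.5 mM EGTA, 2.5 mM DTT, 0.01% Triton X-100; 1 h at room temperature; ADP-Glo luminescence for ADP formed.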
# Chain of Cytochrome P450 3A4 (Homo sapiens) (P08684 whole entry, looked up): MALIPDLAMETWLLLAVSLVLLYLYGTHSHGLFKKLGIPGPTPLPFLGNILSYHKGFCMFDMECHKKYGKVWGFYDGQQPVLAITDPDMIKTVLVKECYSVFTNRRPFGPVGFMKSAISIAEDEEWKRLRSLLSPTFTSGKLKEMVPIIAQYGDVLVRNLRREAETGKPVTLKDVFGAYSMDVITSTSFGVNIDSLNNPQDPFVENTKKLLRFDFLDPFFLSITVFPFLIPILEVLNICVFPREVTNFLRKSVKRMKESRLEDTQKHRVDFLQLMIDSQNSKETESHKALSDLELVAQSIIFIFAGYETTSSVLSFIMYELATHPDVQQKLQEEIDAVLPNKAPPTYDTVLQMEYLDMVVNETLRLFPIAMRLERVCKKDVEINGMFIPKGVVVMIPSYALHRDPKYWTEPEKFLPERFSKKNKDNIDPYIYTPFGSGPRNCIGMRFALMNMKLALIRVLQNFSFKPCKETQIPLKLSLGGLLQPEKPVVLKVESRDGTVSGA
# Chain of 3',5'-cyclic-AMP phosphodiesterase 4B (Homo sapiens) (Q07343 whole entry, looked up): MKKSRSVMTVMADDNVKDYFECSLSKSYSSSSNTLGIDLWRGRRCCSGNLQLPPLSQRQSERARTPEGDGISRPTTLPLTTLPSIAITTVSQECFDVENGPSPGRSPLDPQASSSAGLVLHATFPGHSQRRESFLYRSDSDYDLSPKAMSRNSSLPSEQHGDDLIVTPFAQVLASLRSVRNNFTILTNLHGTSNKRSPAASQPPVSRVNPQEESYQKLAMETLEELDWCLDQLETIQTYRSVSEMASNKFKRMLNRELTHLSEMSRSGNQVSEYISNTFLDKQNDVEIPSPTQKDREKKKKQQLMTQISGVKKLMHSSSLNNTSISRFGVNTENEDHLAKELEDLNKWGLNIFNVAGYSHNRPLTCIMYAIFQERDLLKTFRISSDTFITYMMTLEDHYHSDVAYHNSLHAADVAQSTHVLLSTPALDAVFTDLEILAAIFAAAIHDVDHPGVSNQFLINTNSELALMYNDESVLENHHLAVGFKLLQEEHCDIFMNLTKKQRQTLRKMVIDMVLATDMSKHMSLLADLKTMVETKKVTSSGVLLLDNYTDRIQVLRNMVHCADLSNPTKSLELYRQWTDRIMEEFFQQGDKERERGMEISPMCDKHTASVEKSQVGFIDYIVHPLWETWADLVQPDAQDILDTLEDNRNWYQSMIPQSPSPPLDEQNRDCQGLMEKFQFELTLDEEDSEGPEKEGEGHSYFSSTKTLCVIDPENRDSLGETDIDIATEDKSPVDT
# Chain of Dual specificity protein kinase CLK4 (Homo sapiens) (Q9HAZ1 whole entry, looked up): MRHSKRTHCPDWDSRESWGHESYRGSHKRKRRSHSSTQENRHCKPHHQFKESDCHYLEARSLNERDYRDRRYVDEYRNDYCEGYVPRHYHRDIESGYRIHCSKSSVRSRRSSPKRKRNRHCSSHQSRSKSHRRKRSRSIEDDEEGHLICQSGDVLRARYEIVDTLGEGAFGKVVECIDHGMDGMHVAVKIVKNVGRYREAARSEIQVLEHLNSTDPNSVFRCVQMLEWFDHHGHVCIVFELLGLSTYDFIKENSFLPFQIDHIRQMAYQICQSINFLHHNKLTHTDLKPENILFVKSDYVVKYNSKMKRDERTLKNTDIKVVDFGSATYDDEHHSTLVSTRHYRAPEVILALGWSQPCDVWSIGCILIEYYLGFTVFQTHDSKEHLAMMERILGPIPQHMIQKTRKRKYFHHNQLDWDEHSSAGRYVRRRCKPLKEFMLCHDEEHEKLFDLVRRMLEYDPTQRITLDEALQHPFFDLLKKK
# Chain of Glucocorticoid receptor (Homo sapiens) (P04150 whole entry, looked up, the tested form may be a part): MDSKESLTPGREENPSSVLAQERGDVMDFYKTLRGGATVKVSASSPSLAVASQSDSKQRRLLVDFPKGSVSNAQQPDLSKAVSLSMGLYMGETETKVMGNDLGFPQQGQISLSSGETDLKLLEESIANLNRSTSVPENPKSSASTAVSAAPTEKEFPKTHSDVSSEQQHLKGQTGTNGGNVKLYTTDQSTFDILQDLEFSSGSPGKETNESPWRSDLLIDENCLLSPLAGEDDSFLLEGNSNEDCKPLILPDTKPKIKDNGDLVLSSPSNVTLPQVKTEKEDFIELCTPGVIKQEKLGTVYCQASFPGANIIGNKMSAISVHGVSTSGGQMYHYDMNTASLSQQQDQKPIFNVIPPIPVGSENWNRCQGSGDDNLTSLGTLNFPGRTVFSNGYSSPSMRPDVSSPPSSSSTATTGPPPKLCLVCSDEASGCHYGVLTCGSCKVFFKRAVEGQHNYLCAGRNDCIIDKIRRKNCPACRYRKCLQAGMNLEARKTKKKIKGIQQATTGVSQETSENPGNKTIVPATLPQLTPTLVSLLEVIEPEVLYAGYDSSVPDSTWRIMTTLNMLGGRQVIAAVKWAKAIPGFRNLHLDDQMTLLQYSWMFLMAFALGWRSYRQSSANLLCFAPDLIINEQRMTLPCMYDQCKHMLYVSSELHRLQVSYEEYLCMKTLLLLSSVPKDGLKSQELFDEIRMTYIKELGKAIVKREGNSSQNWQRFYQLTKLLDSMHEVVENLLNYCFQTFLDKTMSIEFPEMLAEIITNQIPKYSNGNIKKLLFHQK
# Chain of Cytochrome P450 1A2 (Homo sapiens) (P05177 whole entry, looked up): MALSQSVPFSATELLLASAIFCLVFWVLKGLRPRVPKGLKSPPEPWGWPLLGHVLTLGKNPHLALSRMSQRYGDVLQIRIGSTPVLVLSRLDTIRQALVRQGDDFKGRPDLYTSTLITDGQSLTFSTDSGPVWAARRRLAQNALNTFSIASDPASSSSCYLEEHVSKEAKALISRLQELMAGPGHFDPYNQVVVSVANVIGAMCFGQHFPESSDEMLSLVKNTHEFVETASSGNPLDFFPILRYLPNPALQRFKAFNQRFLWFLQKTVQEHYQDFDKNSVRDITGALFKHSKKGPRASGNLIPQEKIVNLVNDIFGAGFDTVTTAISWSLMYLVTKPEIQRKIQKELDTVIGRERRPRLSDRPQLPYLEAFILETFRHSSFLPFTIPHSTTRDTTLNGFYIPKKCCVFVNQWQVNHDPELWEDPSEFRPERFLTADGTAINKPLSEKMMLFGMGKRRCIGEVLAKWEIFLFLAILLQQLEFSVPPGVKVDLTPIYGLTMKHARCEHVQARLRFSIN
# Chain of Ubiquitin carboxyl-terminal hydrolase 1 (Homo sapiens) (O94782 whole entry, looked up): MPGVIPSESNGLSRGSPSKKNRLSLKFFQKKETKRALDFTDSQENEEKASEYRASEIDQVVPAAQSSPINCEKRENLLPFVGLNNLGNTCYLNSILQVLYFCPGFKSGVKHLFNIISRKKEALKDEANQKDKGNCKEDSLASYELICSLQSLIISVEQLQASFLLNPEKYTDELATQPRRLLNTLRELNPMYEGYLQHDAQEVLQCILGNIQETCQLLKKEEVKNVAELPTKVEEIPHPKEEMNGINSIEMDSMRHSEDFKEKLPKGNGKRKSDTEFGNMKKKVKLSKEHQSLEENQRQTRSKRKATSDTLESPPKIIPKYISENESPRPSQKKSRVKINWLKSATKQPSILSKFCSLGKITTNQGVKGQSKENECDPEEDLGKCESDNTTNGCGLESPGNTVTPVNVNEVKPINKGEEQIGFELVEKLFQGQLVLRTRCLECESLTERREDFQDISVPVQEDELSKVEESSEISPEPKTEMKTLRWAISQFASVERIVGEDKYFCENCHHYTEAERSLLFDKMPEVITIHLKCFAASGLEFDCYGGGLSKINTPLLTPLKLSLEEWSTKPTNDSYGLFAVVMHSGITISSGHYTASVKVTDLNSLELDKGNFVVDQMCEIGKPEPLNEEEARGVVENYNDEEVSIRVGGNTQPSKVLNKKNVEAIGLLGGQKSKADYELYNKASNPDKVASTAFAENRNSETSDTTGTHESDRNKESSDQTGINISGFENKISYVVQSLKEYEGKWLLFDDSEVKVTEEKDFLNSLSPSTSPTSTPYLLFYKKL
# Chain of Lysosomal acid glucosylceramidase (Homo sapiens) (P04062 whole entry, looked up): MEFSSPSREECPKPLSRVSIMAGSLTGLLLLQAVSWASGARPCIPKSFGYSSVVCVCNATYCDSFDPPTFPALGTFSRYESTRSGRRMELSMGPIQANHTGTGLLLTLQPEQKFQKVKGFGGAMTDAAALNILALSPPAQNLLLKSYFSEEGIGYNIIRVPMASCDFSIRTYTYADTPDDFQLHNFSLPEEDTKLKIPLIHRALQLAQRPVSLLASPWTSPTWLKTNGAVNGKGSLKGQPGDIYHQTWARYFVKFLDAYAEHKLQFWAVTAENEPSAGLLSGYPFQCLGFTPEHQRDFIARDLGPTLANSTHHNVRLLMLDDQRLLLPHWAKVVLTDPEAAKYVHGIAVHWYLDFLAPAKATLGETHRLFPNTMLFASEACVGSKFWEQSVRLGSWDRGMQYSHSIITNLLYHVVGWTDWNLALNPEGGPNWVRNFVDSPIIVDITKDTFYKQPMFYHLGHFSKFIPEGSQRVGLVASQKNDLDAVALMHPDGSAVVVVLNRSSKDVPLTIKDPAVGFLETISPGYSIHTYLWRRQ
# Chain of Cytochrome P450 2C19 (Homo sapiens) (P33261 whole entry, looked up): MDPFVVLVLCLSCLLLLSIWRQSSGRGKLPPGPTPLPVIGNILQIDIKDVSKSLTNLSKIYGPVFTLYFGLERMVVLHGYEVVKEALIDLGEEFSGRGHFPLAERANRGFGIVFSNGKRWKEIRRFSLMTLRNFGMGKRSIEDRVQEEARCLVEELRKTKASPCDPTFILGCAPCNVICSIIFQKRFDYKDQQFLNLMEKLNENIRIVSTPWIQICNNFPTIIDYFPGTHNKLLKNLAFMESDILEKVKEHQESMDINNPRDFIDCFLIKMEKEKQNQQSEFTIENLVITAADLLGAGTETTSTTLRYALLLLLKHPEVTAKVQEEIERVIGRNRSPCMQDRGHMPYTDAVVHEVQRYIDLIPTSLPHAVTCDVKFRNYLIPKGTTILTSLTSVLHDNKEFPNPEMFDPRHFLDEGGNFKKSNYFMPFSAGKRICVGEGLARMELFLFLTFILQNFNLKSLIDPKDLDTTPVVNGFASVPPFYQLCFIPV
Compound,Potency [1] [µM],"activity change, negative = inhibition [2] [%]",Potency [3],"activity change, negative = inhibition [4] [%]","activity, negative = inhibition [5] [%]",Potency [6] [µM],Potency [7] [µM],Potency [8],Potency [9],Potency [10],Potency [11],Potency [12],Potency [13],Potency [14],outcome [15],Potency [16],Potency [17],Potency [18]
CN(C)C(=O)c1ccc(-c2cncnc2NCc2cccnc2)cc1,> 11.4,22,5.01 µM (active),3.94,17.6,> 46,> 46,inactive,inactive,5.01 µM (active),2.51 µM (active),inactive,inactive,inactive,inactive,,,
COCCNc1nc(-c2cccc(NS(C)(=O)=O)c2)nc2ccccc12,> 11.4,-25.4,3.16 µM (active),22.3,-10.1,> 46,> 46,inactive,,,,11.2 µM (active),14.1 µM (active),,inactive,inactive,,
COc1ccc2[nH]cc(CCNc3ccnc(-c4cccnc4)n3)c2c1,> 11.4,,0.251 µM (active),11.3,-3.13,> 46,> 46,inactive,inactive,1.26 µM (active),,12.6 µM (active),,inactive,inactive,inactive,1.26 µM (active),14.1 µM (active)
COc1ccc(-n2c(=O)c(-c3ccccc3)nc3cncnc32)cc1,> 11.4,-26.7,3.98 µM (active),8.64,-9.27,> 9.22,> 46,inactive,inactive,,,inactive,inactive,inactive,inactive,inactive,,
COc1cccc(-c2nccc(NCc3ccccc3)n2)c1,> 11.4,,0.501 µM (active),15.6,-13.5,> 46,> 46,inactive,,3.98 µM (active),7.94 µM (active),15.8 µM (active),,25.1 µM (active),inactive,inactive,,15.8 µM (active)
CN(C)c1ncnc2ccc(-c3cccc(C#N)c3)cc12,> 11.4,-26.8,,,,> 46,> 46,inactive,inactive,,,14.1 µM (active),,inactive,inactive,inactive,,15.8 µM (active)
